SENP8 block-1: SENP8 protease inhibitors, primary screen, biochemical, luminescence; purified SENP8, Z-RLRGG-aminoluciferin cleavage; inhibition, % at 10 µM; 330,000 tested, 1.2% active; AID 2540, 2010; in the data active means inhibition above about 50%
Target sequence (Q96LD8 whole entry, looked up): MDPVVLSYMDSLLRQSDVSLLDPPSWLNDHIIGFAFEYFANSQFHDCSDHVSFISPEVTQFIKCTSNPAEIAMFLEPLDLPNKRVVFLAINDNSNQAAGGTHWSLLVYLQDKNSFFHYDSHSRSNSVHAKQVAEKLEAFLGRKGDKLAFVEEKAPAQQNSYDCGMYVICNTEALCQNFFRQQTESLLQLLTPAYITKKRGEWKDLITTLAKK
HSP90 refold inh: HSP90 inhibitors, primary screen, cell lysate, luminescence; Heat shock protein HSP 90 (rabbit reticulocyte lysate; luciferase refolding); 290,000 tested, 0.91% active; inhibition, % at 5.6 µM; Rabbit reticulocyte lysate, luciferase refolding luminescence, 3 h;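 active means inhibition above the screen-wide mean plus 3 SD, computed separately per campaign, cut at about 16% in these data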;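 further: 0% = DMSO wells and 100% = 60 µM geldanamycin wells; inhibitors lower the luminescence because luciferase stays unfolded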
LGR2 inh: inhibitors of bursicon-induced LGR2 CRE-luciferase signal, primary screen, cell-based, HEK293, CRE-luciferase reporter, bursicon stimulation | inhibition, % at 9.99 µM | AID 720647, 2013 | 380,000 tested, 0.35% active | bursicon-stimulated, 4 h | Drosophila bursicon receptor LGR2 (rickets);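 active means drop in luminescence signal, shown as inhibition above about 50% in the replicate tests, limit read from the data, passing the limit was not always enough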;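 further: agonist challenge used bursicon conditioned medium at about half maximal strength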
SENP7 block: SENP7 protease inhibitors, primary screen, biochemical, luminescence, uHTS; Sentrin-specific protease 7 (Homo sapiens), Q9BQF6; recombinant SENP7, Z-RLRGG-aminoluciferin luminescence, 40 min; inhibition, % at 5 µM; 330,000 tested, 1.5% active; AID 434973, 2010;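 active means inhibition above about 50% at the single test dose, limit read from the data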;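 further: plate controls were DMSO with enzyme for no effect and no enzyme buffer wells for full effect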
SENP8 block-2: human SENP8 protease inhibitors, primary screen, biochemical, fluorescence, Nedd8 protein substrate, uHTS; Sentrin-specific protease 8 (Homo sapiens), Q96LD8; recombinant SENP8; inhibition, % at 20 µM; 360,000 tested, 0.64% active; in the data active means inhibition mostly above about 40%, no sharp cut-off; inactive means mostly below about 27%
SENP6 inh: SENP6 protease inhibitors, primary screen, biochemical, luminescence, uHTS; Sentrin-specific protease 6 (Homo sapiens), Q9GZR1; Recombinant SENP6 catalytic domain, aminoluciferin luminescence; inhibition, % at 10 µM; 330,000 tested, 1.8% active;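 active means inhibition above about 50% at the single tested dose, limit read from the data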;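 further: plate controls were DMSO wells with enzyme for no effect and DMSO wells lacking enzyme for full effect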
Target sequence (Q9GZR1 628-1112 limits assumed): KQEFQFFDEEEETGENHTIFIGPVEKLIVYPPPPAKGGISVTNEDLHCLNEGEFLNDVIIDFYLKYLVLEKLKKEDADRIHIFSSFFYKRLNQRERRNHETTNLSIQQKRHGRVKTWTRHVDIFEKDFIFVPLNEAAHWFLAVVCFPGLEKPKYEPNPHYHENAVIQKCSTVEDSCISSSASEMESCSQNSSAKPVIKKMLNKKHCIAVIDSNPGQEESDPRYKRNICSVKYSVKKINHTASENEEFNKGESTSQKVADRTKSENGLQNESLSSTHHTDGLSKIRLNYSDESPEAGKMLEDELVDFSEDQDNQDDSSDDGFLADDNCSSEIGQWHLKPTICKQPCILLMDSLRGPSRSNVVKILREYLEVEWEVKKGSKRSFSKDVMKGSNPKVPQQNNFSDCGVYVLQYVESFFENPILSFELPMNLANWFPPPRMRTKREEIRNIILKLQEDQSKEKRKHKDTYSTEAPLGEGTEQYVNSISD
HSP90 inh confirm: HSP90 inhibitors, confirmation, cell lysate, luminescence; shares compounds with HSP90 refold inh; rabbit reticulocyte lysate, luciferase refolding luminescence, 3 h; inhibition, % at 5.9 µM; 2,300 tested, 64% active; AID 1846, 2009; in the data active means inhibition above about 18%;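 further: 0% = vehicle wells and 100% = reference inhibitor wells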
FLuc counter: firefly luciferase inhibitors, HSP90 counter-screen, confirmation, artefact control for HSP90 inhibitor project, biochemical, luminescence, triplicate. shares compounds with HSP90 refold inh. purified native firefly luciferase. inhibition, % at 5.9 µM. 2,300 tested, 48% active;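 active means inhibition above the mean inhibition of all tested sample wells plus 3 SD, cut at about 10% in these data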;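 further: 0% = DMSO with luciferase and 100% = wells lacking luciferase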
SENP8 conf: SENP8 protease inhibitors, retest, confirmation, biochemical, luminescence, single concentration. 6,200 tested, 40% active. Recombinant SENP8, Z-RLRGG-aminoluciferin luminescence, 60 min. inhibition, % at 12.5 µM. AID 488912, 2010. shares compounds with SENP7 block;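 active means mean inhibition across replicates above about 50%, limit read from the data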
SENP6 confirm: SENP6 protease inhibitors, confirmation, biochemical, luminescence, single concentration | shares compounds with SENP7 block | recombinant SENP6, Z-RLRGG-aminoluciferin luminescence | inhibition, % at 12.5 µM | 6,200 tested, 58% active
SENP7 conf: SENP7 protease inhibitors, retest, confirmation, biochemical, luminescence, single concentration; 6,200 tested, 69% active; recombinant SENP7, Z-RLRGG-aminoluciferin luminescence, 40 min; inhibition, % at 12.5 µM; shares compounds with SENP7 block; AID 488917, 2010
Casp3 SENP sel: caspase-3 protease inhibitors, confirmation, selectivity assay for SENP inhibitor project, biochemical, single concentration. AID 488918, 2010. shares compounds with SENP7 block. inhibition, % at 12.5 µM. purified caspase-3, Z-DEVD-aminoluciferin luminescence, 60 min. 6,200 tested, 60% active;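 active means mean inhibition above about 50%, limit read from the data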;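 further: plate controls were enzyme with DMSO for no effect and wells without caspase-3 for full effect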
Luc interf: luminescence interference (SENP counter-screen); Pre-incubated SENP8/Z-RLRGG-aminoluciferin, luciferase luminescence interference; shares compounds with SENP7 block; inhibition, % at 12.5 µM; 6,200 tested, 39% active;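 active means mean inhibition above about 50% when retested at one dose, limit read from the data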;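 further: plate controls were DMSO wells with completed reaction for no effect and substrate without enzyme for full effect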
The depositor's hits bear a star; nt = no result given. Shown are actives, neighbours in structure and some others; about 2.3% of the full set was active somewhere.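 How the source made its calls, unless noted: active means mean inhibition above about 50% in the one-dose retest (limit read from the data); inactive means the rest.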

SMILES	SENP8 block-1	HSP90 refold inh	LGR2 inh	SENP7 block	SENP8 block-2	SENP6 inh	HSP90 inh confirm	FLuc counter	SENP8 conf	SENP6 confirm	SENP7 conf	Casp3 SENP sel	Luc interf
CC(C)NC(=O)N(C)C[C@@H]1Oc2ccc(NC(=O)C3CC3)cc2CC(=O)N([C@@H](C)CO)C[C@@H]1C	nt	nt	21.2	nt	nt	nt	nt	nt	nt	nt	nt	nt	nt
CCc1cc(C(=O)Nc2ncccc2O)sc1C	40.3	43.1*	31.5	67.1*	0.9	66.0*	52.9*	42.7*	51.5*	52.6*	85.7*	81.0*	63.4*
CN1C(=O)c2cc(NC(=O)NC3CCCC3)ccc2OC[C@@H]2O[C@@H](CC(=O)NC3CCC3)CC[C@H]21	nt	nt	-12.2	nt	nt	nt	nt	nt	nt	nt	nt	nt	nt
COc1ccccc1-c1ccc([C@H]2[C@@H](CO)N3CCCCN(Cc4ccncc4)C[C@@H]23)cc1	nt	nt	-16.2	nt	nt	nt	nt	nt	nt	nt	nt	nt	nt
Cc1cc(C(=O)Nc2ccccn2)cs1	48.8	24.9*	8.2	70.8*	5.5	71.9*	16.3*	4.5	40.0	46.6	84.7*	85.4*	63.3*
Cc1nc(Nc2ccc(C(=O)O)cc2)sc1-c1ccccc1	95.9*	34.2*	nt	100.0*	-400.2	94.8*	83.9*	63.0*	71.8*	91.9*	67.1*	18.2	6.0
CCCN(C)C[C@H]1Oc2cc(C#CC3CCCCC3)ccc2S(=O)(=O)N([C@@H](C)CO)C[C@H]1C	nt	nt	-0.7	nt	nt	nt	nt	nt	nt	nt	nt	nt	nt
CCNC(=O)[C@H]1[C@H](CO)[C@H]2Cn3c(ccc(-c4cccc(F)c4)c3=O)[C@@H]1N2C(=O)c1cnccn1	nt	nt	-4.5	nt	nt	nt	nt	nt	nt	nt	nt	nt	nt
O=C(C[C@H]1C=C[C@H](NC(=O)C2CCC2)[C@@H](CO)O1)NC1CCCCC1	nt	nt	8.5	nt	nt	nt	nt	nt	nt	nt	nt	nt	nt
O=C1NC(=O)/C(=C\c2ccc(OCc3cccc(C(=O)O)c3)c(Cl)c2)N1	90.5*	30.8*	83.1*	77.4*	-179.4	95.0*	45.2*	49.6*	-15.7	92.9*	100.8*	29.8	70.7*
O=[N+]([O-])c1ccccc1COc1ccc(Cl)c2cccnc12	71.7*	21.4*	-97.1	92.6*	8.9	82.8*	48.4*	31.5*	50.5*	51.5*	72.7*	74.5*	15.8
C=CCc1ccc(OCc2ccc(C(=O)O)o2)c(OC)c1	64.2*	85.7*	-108.9	63.3*	7.6	78.6*	82.7*	46.4*	75.8*	75.8*	93.5*	15.5	79.8*
Cc1cc(NC2CCCC2)n2ncc(-c3ccccc3)c2n1	71.4*	59.1*	63.2*	82.5*	-314.0	77.2*	71.4*	70.4*	79.9*	83.5*	93.1*	62.5*	31.6
N/C(=N\OC(=O)c1ccc2ccccc2c1)c1ccccn1	95.8*	66.5*	97.5*	100.5*	-19.6	94.3*	58.8*	78.8*	94.9*	96.9*	102.2*	97.5*	27.4
CCc1cc(C(=O)Nc2ccc(OC)nc2)sc1C	-9.6	nt	-51.8	-5.0	7.2	-15.3	nt	nt	nt	nt	nt	nt	nt
CC(=O)Nc1ccc(NC(=O)c2ccc(-c3ccccc3Cl)o2)cc1	-20.6	nt	15.1	-8.7	-54.8	-19.0	nt	nt	nt	nt	nt	nt	nt
CC(c1ccco1)N(C(=O)COc1ccc(Cl)cc1)c1ccccn1 (stereo not drawn)	17.6	20.0*	nt	2.0	-5.0	50.4*	0.2	-9.6	30.3	21.8	18.0	53.4*	51.1*
CCCNC(=O)N1C[C@@H]2[C@H](c3ccccc31)[C@H](CO)N2C(=O)NCCC	nt	nt	-10.8	nt	nt	nt	nt	nt	nt	nt	nt	nt	nt
C[C@@H]1CN([C@@H](C)CO)C(=O)c2cc(C#CC3(O)CCCC3)cnc2O[C@H]1CN(C)C(=O)C1CCC1	nt	nt	7.2	nt	nt	nt	nt	nt	nt	nt	nt	nt	nt
Cc1nc(C)c(C(=O)Nc2ncc([N+](=O)[O-])s2)o1	95.0*	47.0*	43.2	89.3*	22.1	98.0*	65.8*	40.6*	97.5*	98.0*	101.6*	97.7*	96.5*
COc1ccc(C(=O)Nc2ccc3ncccc3c2)cc1	79.3*	28.7*	59.5*	87.2*	-0.2	81.3*	48.9*	29.1*	3.1	85.6*	97.5*	89.2*	30.0
O=C(c1cccs1)c1ccc(-c2cccs2)s1	94.1*	29.1*	61.8*	94.2*	-376.1	95.0*	61.0*	52.5*	64.8*	95.9*	96.9*	85.8*	41.5
CN1CCN(C(=O)c2ccc(-c3cccs3)s2)CC1	1.4	2.2	nt	9.3	-478.2	5.5	nt	nt	nt	nt	nt	nt	nt
Nc1c(C(=O)Nc2ccccc2)nnn1-c1ccc2c(c1)OCCO2	76.3*	23.6*	14.8	82.3*	20.2	84.6*	44.6*	31.0*	85.2*	84.3*	97.1*	81.6*	69.5*
CN1CCN(c2nc(-c3ccc(C(C)(C)C)cc3)nc3ccccc23)CC1	33.6	54.4*	-24.5	8.0	32.3	54.2*	52.4*	49.2*	30.7	27.6	34.6	47.5	20.9
C[N+]1=C(/C=C/Nc2ccccc2Cl)C(C)(C)c2ccccc21	-4.7	-1.4	6.7	0.3	-0.5	-1.5	nt	nt	nt	nt	nt	nt	nt
COc1cc2ccccc2cc1C(=O)Nc1cc(C)ccn1	3.5	-3.5	-60.9	-3.1	-265.7	1.8	nt	nt	nt	nt	nt	nt	nt
N/C(=N\OC(=O)c1cc([N+](=O)[O-])ccc1Cl)c1ccccn1	-9.9	-0.4	-21.9	-4.1	6.9	-8.3	nt	nt	nt	nt	nt	nt	nt

Assay outcomes deposited in PubChem BioAssay by several laboratories.
